Experimental findings from publication PMC5540273 (PLoS ONE, 2017) are described below.

Holding throughout (conditions): concentration: 1 μM, replicates: in singlicate; n = 1
Assay [1] deals with MYLK4.
The subject of assay [2] is MYLK.
In assay [3] the test system is MYO3A.
In assay [4] the test system is MYO3B.
For assay [5], the system named is T1, NDR1.
T1 construct: gene STK38

Assay [6] deals with NDR2.
In assay [7] the test system is NEK10.
For assay [8], the system named is NEK11.
In assay [9] the test system is NEK1.
Assay [10] relates to NEK2.
Assay [11] concerns NEK3.
Assay [12] has as its system NEK4.
Assay [13] has as its system NEK5.
Assay [14] has as its system NEK6.
Assay [15] relates to NEK7.
Assay [16] has as its system NEK9.
Assay [17] concerns T2, NIK.
T2 construct: gene MAP3K14

The subject of assay [18] is T3, NIM1.
T3 construct: gene MGC42105

Assay [19] relates to NLK.
For assay [20], the system named is T4, OSR1.
T4 construct: gene OXSR1

SMILES strings stand for the structures.
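Further: KINOMEscan kinase panel screen.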

In the case of `Cl.Fc1ccccc1COc1ccc(Nc2ncnc3ccc(-c4nnc(C(F)(F)F)o4)cc23)cc1Cl` [GW424170], the “%Inh” value in assay [1] is 0%; in assay [2], 0%; in [3], 0%; in assay [4], 0%; in assay [5], 0%; in assay [6], 16%. For the same molecule, the “%Inh” value in assay [7], in [8], in assay [9], in assay [10], in [11] and in [12] was 0% in each case. For the same molecule, the “%Inh” value in [13] came to 4%; in assay [14], 0%; in [15] it was 0%; in assay [16], 0%; in [17], 10%; in assay [18], 0%. In addition, the “%Inh” value in assay [19] and in [20] was 0% each time.
As for `Cl.Cl.c1ccc(-c2cc3ccncc3cc2OC2CCNCC2)cc1` [GSK1122999], the “%Inh” value is 21% in assay [1]; 25% in [2]; 10% in [3]; 0% in assay [4]; 0% in assay [5]; 0% in assay [6]. Further, the “%Inh” value turned out to be 24% in [7]; 0% in [8]; 0% in assay [9]; 17% in assay [10]; 0% in assay [11]; 2% in [12]. In addition, the “%Inh” value in assay [13] came out at 22%; in assay [14], 0%; in assay [15], 4%; in [16] it was 28%; in assay [17], 3%; in [18], 12%. Also, the “%Inh” value in assay [19] is recorded as 15%; in assay [20], 8%.
With `Cc1cc(N2CCC(NS(=O)(=O)c3ccc(F)cc3)CC2)nc(Nc2cccc(C#N)c2)n1.O=C(O)C(F)(F)F` [GSK1653537], the “%Inh” value in [1], in [2], in [3], in assay [4], in assay [5] and in assay [6] was 0% each time. Besides, the “%Inh” value worked out at 1% in assay [7]; 0% in [8]; 55% in assay [9]; 0% in [10]; 0% in [11]; 0% in assay [12]. Moreover, the “%Inh” value is recorded as 0% in assay [13]; 0% in assay [14]; 0% in [15]; 0% in assay [16]; 0% in [17]; 18% in assay [18]. The results for the “%Inh” value in assay [19] and in assay [20] were 35% and 6%, respectively.
`CSc1ccc(NC2=C(c3ccccc3Cl)C(=O)NC2=O)cc1` [SB-342411]: the “%Inh” value in [1] worked out at 10%; in assay [2], 4%; in assay [3] it was 0%; in assay [4] it was 0%; in assay [5], 31%; in assay [6], 0%. Further, the “%Inh” value in assay [7] is recorded as 29%; in assay [8], 0%; in assay [9], 75%; in assay [10] it was 8%; in [11], 0%; in [12], 0%. Moreover, the “%Inh” value in assay [13] stood at 8%; in [14], 0%; in [15], 0%; in assay [16], 15%; in assay [17], 0%; in assay [18], 0%. The “%Inh” value stood at 56% in assay [19] and 2% in [20].
Regarding `CCCc1ccc(S(=O)(=O)NC2CCN(c3ccnc(Nc4ccc(OC)cc4)n3)C2)cc1` (centres unmarked) [GSK1379737], the “%Inh” value in assay [1] is listed as 0%; in [2], 30%; in assay [3] it was 15%; in assay [4] it was 0%; in [5], 0%; in assay [6], 0%. Moreover, the “%Inh” value in assay [7] was 21%; in [8], 27%; in assay [9], 0%; in assay [10], 0%; in assay [11], 1%; in assay [12], 10%. The “%Inh” value in assay [13] is listed as 15%; in assay [14], 39%; in assay [15], 0%; in assay [16], 0%; in [17] it was 43%; in assay [18], 30%. Besides, the “%Inh” value in assay [19] is on record as 0%; in [20], 100%.
For the molecule `CC(C)(C)OC(=O)NC1CCCN(c2cc(-c3ccc4c(N)n[nH]c4c3)nc(N)n2)C1` (centres unmarked) [GSK2286096], the “%Inh” value came to 0% in assay [1]; 0% in assay [2]; 0% in [3]; 0% in [4]; 21% in assay [5]; 0% in [6]. Besides, the “%Inh” value worked out at 0% in [7]; 0% in [8]; 0% in assay [9]; 7% in assay [10]; 3% in [11]; 13% in assay [12]. In addition, the “%Inh” value was found to be 2% in [13]; 0% in assay [14]; 0% in [15]; 2% in assay [16]; 0% in [17]; 9% in assay [18]. Further, the figures for the “%Inh” value in assay [19] and in assay [20] were 27% and 0%, respectively.
For the molecule `Cc1cccc(-c2nc(Nc3ccc4[nH]nnc4c3)c3ccccc3n2)n1` [GW867587], the “%Inh” value in [1] is 1%; in assay [2] it was 0%; in [3], 0%; in [4], 0%; in assay [5], 0%; in [6] it was 6%. Besides, the “%Inh” value in [7] came out at 0%; in assay [8] it was 0%; in [9] it was 0%; in assay [10] it was 0%; in assay [11] it was 22%; in [12], 0%. The “%Inh” value in [13] was 2%; in [14], 0%; in assay [15], 0%; in assay [16] it was 0%; in assay [17] it was 21%; in assay [18], 0%. For the same molecule, the “%Inh” value in [19] and in assay [20] was 0% in each case.
In the case of `Cl.c1ccc(Cn2ccc3cc(Nc4ncnc5ccccc45)ccc32)cc1` [GW275568], the “%Inh” value in [1] worked out at 26%; in assay [2] it was 21%; in [3] it was 16%; in assay [4], 0%; in assay [5] it was 32%; in assay [6], 1%. Moreover, the “%Inh” value in assay [7] turned out to be 29%; in assay [8] it was 0%; in assay [9] it was 0%; in [10], 14%; in [11], 12%; in assay [12], 5%. Further, the “%Inh” value in assay [13] was 28%; in assay [14], 0%; in assay [15], 9%; in assay [16] it was 24%; in [17], 0%; in [18], 10%. The figures for the “%Inh” value in assay [19] and in assay [20] were 20% and 1%, respectively.
Consider `Clc1cccc(-c2nc(Nc3ccncc3)c3ccccc3n2)c1` [GW873004], for which the “%Inh” value in [1] was found to be 0%; in [2] it was 0%; in [3], 15%; in [4], 17%; in [5], 15%; in assay [6], 0%. For the same molecule, the “%Inh” value came to 0% in [7]; 0% in assay [8]; 0% in assay [9]; 0% in [10]; 36% in [11]; 0% in assay [12]. The “%Inh” value is 23% in assay [13]; 14% in [14]; 0% in [15]; 3% in assay [16]; 0% in [17]; 0% in assay [18]. Also, the “%Inh” value is reported as 30% in [19] and 0% in assay [20].
On to `O=C(Nc1n[nH]c2nc(-c3ccco3)c(Br)cc12)c1ccc(CN2CCCC2)cc1.O=C(O)[C@H](O)[C@@H](O)C(=O)O` [SB-742352], for which the “%Inh” value in assay [1] turned out to be 5%; in [2] it was 83%; in [3] it was 0%; in [4] it was 8%; in [5], 0%; in assay [6] it was 0%. The “%Inh” value came to 0% in assay [7]; 0% in assay [8]; 0% in [9]; 6% in assay [10]; 0% in assay [11]; 0% in assay [12]. The “%Inh” value turned out to be 0% in assay [13]; 0% in assay [14]; 10% in assay [15]; 0% in assay [16]; 0% in assay [17]; 0% in assay [18]. The “%Inh” value in assay [19] and in assay [20] was 0% throughout.
